Results filed as inconclusive are left out. A call without a number means that no potency is given here. Activity calls are given as the source filed them. The call rests on the fitted dose curve; in most records, active means well fitted inhibition curve with a large enough effect in the repeat runs; inconclusive means weak or mixed curves; inactive means no such curve, though single readings can be large or run the other way.
Each compound was assayed against Aromatase (Homo sapiens) (UniProt P11511) (assay: qHTS assay to identify aromatase inhibitors (AID 743083; further: nearly all actives have a fitted effect of over 55% in size)). Conditions: MCF-7 aro ERE, testosterone-driven ERE luciferase, 24 h; series mostly up to 70.3 µM.
Aromatase (Homo sapiens), sequence (P11511 whole entry, looked up): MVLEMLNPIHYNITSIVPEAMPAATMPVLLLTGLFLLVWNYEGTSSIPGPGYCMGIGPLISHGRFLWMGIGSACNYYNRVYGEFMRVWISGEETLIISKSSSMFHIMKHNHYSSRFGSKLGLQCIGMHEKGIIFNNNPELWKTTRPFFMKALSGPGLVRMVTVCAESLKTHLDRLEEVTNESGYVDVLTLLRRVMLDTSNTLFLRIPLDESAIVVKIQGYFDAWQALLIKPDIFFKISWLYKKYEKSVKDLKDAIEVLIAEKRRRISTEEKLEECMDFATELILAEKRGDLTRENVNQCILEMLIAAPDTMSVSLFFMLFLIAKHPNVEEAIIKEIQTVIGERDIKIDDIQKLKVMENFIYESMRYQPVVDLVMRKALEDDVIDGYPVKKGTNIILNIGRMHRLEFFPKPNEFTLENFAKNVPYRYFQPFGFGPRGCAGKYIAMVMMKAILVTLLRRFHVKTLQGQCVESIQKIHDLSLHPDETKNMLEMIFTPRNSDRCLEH
With `CC(C)=CC1C(C(=O)OCc2cccc(Oc3ccccc3)c2)C1(C)C` (stereo unspecified) the Potency was “inactive”. In the case of `Clc1cccc(C(Cl)(Cl)Cl)n1`, the Potency is reported as “inactive”. With `CSc1nc(NC(C)C)nc(NC(C)C)n1` the Potency was “inactive”. `CNC(=O)CSP(=S)(OC)OC` was tested, and the Potency was “inactive”. `CCC/C=N/O` was tested, and the Potency was “inactive”. For `C[C@]12CCC(=O)C=C1CC[C@@H]1[C@@H]2CC[C@@]2(C)[C@H]1CC[C@]2(C)O`, the Potency was “inactive”.

— PubChem BioAssay (Tox21)
